# Assay results from PubChem BioAssay AID1721 (National Center for Advancing Translational Sciences (NCATS), 2009).
# The campaign covered roughly 290,000 compounds. About 1,100 (0.38%) were called active. For the sample, actives were picked, then their nearest neighbours and some compounds at random. A number with no mark means an inactive call. Calls follow the shape of the dose curve; as a rule, active = well fitted inhibition curve with a large enough effect; inconclusive = small, poorly fitted or top-dose-only effect, or another doubt; inactive = no such curve, though single readings can be large or run the other way.
# Biological target: Pyruvate kinase (Leishmania mexicana) (UniProt Q27686)
# Sequence (Q27686 whole entry, looked up): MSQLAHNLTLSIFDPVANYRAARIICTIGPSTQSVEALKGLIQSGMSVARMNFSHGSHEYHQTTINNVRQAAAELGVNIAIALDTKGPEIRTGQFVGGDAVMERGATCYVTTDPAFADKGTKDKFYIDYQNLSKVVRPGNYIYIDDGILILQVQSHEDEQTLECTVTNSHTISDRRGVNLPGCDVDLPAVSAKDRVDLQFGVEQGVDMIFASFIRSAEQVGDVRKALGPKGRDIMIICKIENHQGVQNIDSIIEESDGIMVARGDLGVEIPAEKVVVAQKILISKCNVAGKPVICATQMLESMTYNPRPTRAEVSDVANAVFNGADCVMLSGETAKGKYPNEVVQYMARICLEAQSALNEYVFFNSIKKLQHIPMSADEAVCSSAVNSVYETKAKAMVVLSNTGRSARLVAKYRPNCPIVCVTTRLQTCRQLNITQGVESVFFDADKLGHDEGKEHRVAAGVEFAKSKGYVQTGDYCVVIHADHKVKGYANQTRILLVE
# Test: qHTS Assay for Inhibitors of Leishmania Mexicana Pyruvate Kinase (LmPK)
# Settings: purified LmPK, Kinase-Glo ATP luminescence, 1 h; series mostly up to 57.5 µM; activity change, negative = inhibition: at the top concentration
# Excerpt: NIH Chemical Genomics Center [NCGC] Malcolm Walkinshaw, Hugh Morgan, Linda Gilmore University of Edinburgh, UK MLPCN Grant: 1 R03 MH085697-01 NCGC Assay Overview: Pyruvate kinase (L. Mexicana) (LmPK) enzyme was supplied as a highly purified (>95% pure) sulphate-free preparation from University of Edinburgh, UK and assayed for its ability to generate ATP from ADP using phosphoenolpyruvate (PEP) as a substrate. ATP generation was detected in a coupled reaction by luciferase-mediated luminescence, an ATP-dependent process. […] The enzyme was assayed at an intermediate level of activity to screen for both inhibitors and activators.
# NCGC Assay Protocol Summary: Three uL of enzyme mix (kept on ice) in assay buffer (50 mM Imidazole pH7.2, 50 mM KCl, 7 mM MgCl2, 0.01% Tween 20, 0.05% BSA) containing PEP (0.5 mM final concentration) and LmPK (0.1 nM final concentration) was dispensed into white solid bottom 1,536 well microtiter plates. 23 nL of compound were delivered by a pin tool and 1 uL of ADP mix in assay buffer (r.t; 0.1 mM final ADP concentration) was added. Plates were incubated at room temperature for 1 hour. Two uL of detection mix (Kinase-Glo, Promega; at 4 degree Celsius protected from light) was added and luminescence read by a ViewLux (Perkin Elmer) at 1 second exposure/plate. Data were normalized to the uninhibited and AC100 inhibition (no enzyme). To monitor activation, the first column contained a five-fold concentration of LmPK (0.5 nM).
# % is scaled to controls: 0 for no effect and ±100 for the full control effect; potency is read from the fitted curve at half-maximal effect.
Structure (SMILES),"activity change, negative = inhibition",Potency
C[C@H]1Cc2c(COc3ccccc3)nc3c(c2CO1)CN(C(=O)NCc1ccco1)CC3,4.14% [at 11.5 µM],–
O=C(Nc1ccccc1)c1ccc2c(c1)OCO2,–,15.8 µM (active)
O=C(Nc1cccc(S(=O)(=O)Nc2ccc(Cl)cc2)c1)c1ccc2c(c1)OCCO2,2.39%,–
O=c1[nH]c2ccccc2n2c(-c3ccccc3)nnc12,–,3.16 µM (active)
CC1CCC2CCCCC2N1C(=O)c1cc([N+](=O)[O-])cc([N+](=O)[O-])c1 (stereo unspecified),-2.35%,–
COc1ccc(-c2nc(-c3ccccc3)no2)c(OC)c1,–,14.1 µM (active)
COC(=O)C1=C(C(=O)OC)[C@@H]2Nc3ccccc3[C@@]23C[C@@H](C(=O)OC)N(S(=O)(=O)c2ccc([N+](=O)[O-])cc2)C3=N1,-0.378% [at 11.5 µM],–
COc1ccccc1CN1CCNC(=O)C1CC(=O)N(C)CC1CCOCC1 (stereo unspecified),7.5%,–
COc1ccc(NC(=O)c2cc(-c3ccc(C)cc3)on2)cc1,0.318%,–
Cc1cc2c(c(=O)n1Cc1ccccc1)C1O[C@](CCCCN3C(=O)c4ccccc4C3=O)(Cc3ccccc31)O2,-8.6% [at 11.5 µM],–
CSc1cccc(NC(=S)N(C(C)C)C(C)c2ccccn2)c1 (stereo unspecified),7.92%,–
Cc1cccc(NC(=O)c2cc(S(=O)(=O)N3CCC4(CC3)OCCO4)ccc2F)c1,-12.3%,–
O=C(O)CCN=C1CCc2ccccc2N1,-0.35%,–
CC(=O)Oc1cccc(C(=O)Nc2ccccc2NC(=O)c2cccc(OC(C)=O)c2)c1,-0.0951%,–
COc1ccc(-c2nc3cc([N+](=O)[O-])ccc3o2)cc1OC,3.94%,–
Cc1cccc(NC(=O)C2CCCN(C(=O)Nc3ccc(F)cc3)C2)c1C (stereo unspecified),1.61%,–

Structure (SMILES),"activity change, negative = inhibition",Potency
N=c1oc2ccccc2cc1C(=O)N/N=C/c1ccccc1,–,8.91 µM (active)
COc1ccc(C2=NOC3(CC(=O)N(c4ccc(C)cc4)C3=O)C2)cc1 (stereo unspecified),1.45%,–
COc1ccc2oc(-c3cccc(NC(=O)CSc4ccc(Cl)cc4)c3)nc2c1,1.44%,–
COc1ccc(Cc2nc(-c3ccccn3)no2)cc1OC,2.13%,–
COC(=O)c1ccc(C23CC4(C2)[C@H](CN(Cc2cccnc2)[C@@H]4c2ccccc2)C3c2ccc(Cl)nc2)cc1 (stereo partly specified),4.28%,–
CC(=O)Nc1ccc(NC(=O)CN2C(=O)COc3ccc(S(=O)(=O)N4CCCCC4)cc32)cc1,-9.76%,–
Brc1ccc2nc(N3CCCC3)sc2c1,-0.864% [at 11.5 µM],–
CCCS(=O)(=O)N1CCN=C1SCc1cccc(F)c1,-2.88%,–
Cc1ccc(O)c(/C=N/NC(=O)COc2ccc3c(C)cc(=O)oc3c2)c1,3.6%,–
O=S(=O)(c1ccc(F)cc1)N1CCN=C1SCc1cccc(F)c1,-5%,–
COc1nc(-c2ccc(Cl)cc2)ccc1-c1noc(-c2cccs2)n1,2.05%,–
Cc1nonc1C(=O)N/N=C/c1ccc(O)cc1,–,8.91 µM (active)
Cc1nc(NC(=O)c2ccc3c(c2)OCCO3)ccc1Br,-11.3%,–
C=CCOc1ccc(C(=O)Nc2ccccc2C(=O)N2CCCC2)cc1,3.25%,–
COc1cc2c(C(=O)N(C)c3cc(Cl)ccc3OC)cn(C)c(=O)c2cc1OC,1.4%,–
